# Screens: PubChem, several laboratories
# A selection: hits, their analogues and other compounds. The true share with any hit is near 27%.
# CYP2C19 inh = inhibitors of human CYP2C19; P33261; CYP2C19 Supersomes, luciferin-H EGE luminescence, 30 min; inhibition, % at 5 µM; hit rate 21% among 96,000; AID 778;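 active means CYP2C19 inhibition above a set limit at 5 µM in the primary screen, cut at about 50% in these data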;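 further: plate controls were negative control wells for no effect and 2.5 mM tranylcypromine positive control for full effect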
# Target sequence (P33261 whole entry, looked up): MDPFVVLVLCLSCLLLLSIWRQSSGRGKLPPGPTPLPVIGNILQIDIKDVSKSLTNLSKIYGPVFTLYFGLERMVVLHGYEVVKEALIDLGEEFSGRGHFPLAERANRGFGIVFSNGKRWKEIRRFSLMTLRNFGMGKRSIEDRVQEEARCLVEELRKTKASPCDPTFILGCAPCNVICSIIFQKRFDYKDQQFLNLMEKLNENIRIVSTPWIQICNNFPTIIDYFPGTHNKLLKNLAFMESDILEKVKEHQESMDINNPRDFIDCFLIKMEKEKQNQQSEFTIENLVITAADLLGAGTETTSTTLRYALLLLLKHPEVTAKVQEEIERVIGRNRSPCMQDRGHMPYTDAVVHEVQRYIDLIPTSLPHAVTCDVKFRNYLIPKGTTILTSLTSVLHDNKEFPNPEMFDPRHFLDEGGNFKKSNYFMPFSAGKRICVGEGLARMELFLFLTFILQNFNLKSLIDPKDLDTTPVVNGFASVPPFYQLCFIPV
# CYP2C19 activ = activators of human cytochrome P450 2C19; AID 1025; 96,000 tested, under 10 active; recombinant CYP2C19, luciferin-H EGE luminescence; stronger effect = higher value; 0 = fully inhibited enzyme, 1 = untreated enzyme; activation factor at 5 µM;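 active means activation factor of at least 2 at 5 µM in the primary screen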;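 further: 0 = wells with 2.5 mM tranylcypromine and 1 = vehicle-only wells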
# CYP2C9 inh = blocks human cytochrome P450 2C9. hit rate 20% among 96,000. P11712. AID 777. CYP2C9 Supersomes, luciferin-H conversion, luminescence. inhibition, % at 5 µM;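 active means blocking of liver enzyme CYP2C9 beyond about 50% at 5 µM, limit read from the data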
# EphB4 antag = antagonists of human EphB4-ephrin-B2 interaction. AID 720. P54760. EphB4 LBD / TNYL-RAW-Alexa532 peptide, fluorescence polarization. hit rate 0.15% among 97,000. inhibition, % at 7 µM;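 active means inhibition above the screen-wide mean inhibition plus 3 SD, cut at about 15% in these data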;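 further: 0% = DMSO wells and 100% = excess unlabeled TNYL-RAW peptide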
# CYP2C9 activ = increases human cytochrome P450 2C9 activity; P11712; recombinant CYP2C9, luciferin-H conversion, luminescence; stronger effect = higher value; factor 1 = untreated enzyme, 0 = blocked; activation factor at 5 µM; hit rate 1.4% among 96,000; AID 1024;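 active means activation factor of 2 or more for CYP2C9 at a 5 µM dose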;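 further: 0 = sulfaphenazole-blocked wells and 1 = vehicle-only wells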
# Numbers without * were called inactive; nt = no result given.
SMILES,CYP2C19 inh,CYP2C19 activ,CYP2C9 inh,EphB4 antag,CYP2C9 activ
N#Cc1c(NCCCO)nc(-c2ccccc2)c2c1CCCC2,92.7*,0.1,97.2*,-0.6,0
Cc1nn(CC(=O)NCC2CCCO2)c(=O)c2ccccc12 (stereo not drawn),-6.4,1.1,-12.6,nt,1.1
Cc1ccccc1Cn1nc(C)c(NC(=O)c2cc3n(n2)C(C(F)F)CC(C(F)F)N3)c1C (stereo not drawn),-5.3,1.1,8.8,3.1,0.9
NC(=O)c1nn(-c2ccccc2)nc1N,-3.2,1,2.2,-6.5,1
COc1cc2c(cc1NC(=O)c1cc(-c3cccnc3)nc3ccc(C)cc13)oc1ccccc12,31.4,0.7,75.3*,-0.5,0.2
CCOC(=O)c1ccccc1NC1c2ccccc2C(=O)N1c1cc(C)ccn1 (stereo not drawn),96.4*,0,82.7*,0.2,0.2
O=C(Nc1cccnc1)c1cc2nc(C3CC3)cc(C(F)(F)F)n2n1,63.7*,0.4,73.5*,-0.6,0.3
COCCCNc1nc2c(c(=O)[nH]c(=O)n2C)n1CC(O)COc1cccc(C)c1 (stereo not drawn),28.1,0.7,-0.3,-8.9,1
COc1cccc(C(=O)Nc2cccnc2)c1,26.2,0.7,14.0,-0.6,0.9
Cc1ccc(NC(=O)CN2C(=O)S/C(=C\c3cccn3C)C2=O)cc1,13.9,0.9,75.7*,-9.3,0.2
Cc1c(C(=O)/C=C/c2cccs2)oc2ccc(F)cc12,29.9,0.7,19.2,1.5,0.8
COc1ccc(-c2noc(CSc3nc(-c4ccccc4)cc(=O)[nH]3)n2)cc1OC,43.8,0.6,59.9*,2.7,0.4
Cc1cc(=O)oc2c1ccc1oc(/C(=N/O)c3ccccc3)c(C)c12,6.2,0.9,60.3*,1.1,0.4
COC(=O)C(Cc1ccccc1)NC(=O)CSc1nc(N)cc(=O)[nH]1 (stereo not drawn),1.0,1,7.9,2.0,0.9
COCCn1nnnc1SCC(=O)N1CCCCC1,nt,nt,nt,5.9,nt
CCn1c(=O)cc(SCC(=O)N(C)Cc2ccccc2)c2ccccc21,55.5*,0.4,-98.0,8.1,2*
Cc1ccc(Nc2ccc(C(=O)N3CCCC3)cn2)c(C)c1,44.8,0.6,-31.9,2.7,1.3
Cc1nc2cc(F)ccc2n1C1CCN(S(=O)(=O)c2ccccc2)CC1,38.4,0.6,74.0*,6.9,0.3
Cc1cc(C)c(NC(=O)CCCN2CCN(C)CC2)c(C)c1,-15.7,1.2,-15.9,-4.4,1.2
Cn1c(=O)c2c(nc(NCc3ccc4c(c3)OCO4)n2Cc2ccc(F)cc2)n(C)c1=O,26.4,0.7,22.9,0.3,0.8
C(=N\n1cnnc1)/c1ccccc1OCCOc1ccccc1,78.2*,0.2,28.8,1.4,0.7
COC(=O)CSc1cc(C)nc2ccc(OC)cc12,30.0,0.7,12.2,4.5,0.9
CC(C)Cn1c(-c2nn(C)cc2Cl)n[nH]c1=S,57.2*,0.4,0.1,0.8,1
CCOc1ccc(NC2=NCCC(=O)N2Cc2cccs2)cc1,50.0*,0.5,55.5*,-4.3,0.4
COc1ccc(NC2c3ccccc3C(=O)N2c2cccnc2)cc1Cl (stereo not drawn),80.6*,0.2,57.6*,nt,0.4
SMILES,CYP2C19 inh,CYP2C19 activ,CYP2C9 inh,EphB4 antag,CYP2C9 activ
CSCC[C@H](NC(=O)OC(C)(C)C)c1nnc(SCc2ccccc2)o1,78.7*,0.2,60.1*,-9.0,0.4
COCCn1c(C)cc2c(c1=O)C(c1ccccc1F)C(C#N)=C(N)O2 (stereo not drawn),0.8,1,10.3,-6.5,0.9
CCOc1ccc2nc(SCC(=O)Nc3cc4c(cc3C(C)=O)OCO4)[nH]c2c1,61.2*,0.4,72.1*,-7.9,0.3
COc1ccc(CCNS(=O)(=O)c2cccc(S(=O)(=O)N3CCCC3)c2)cc1OC,96.3*,0,83.5*,nt,0.2
CC1(C)Cc2c(C#N)c(SCC(=O)c3ccccc3)nc(N3CCCC3)c2CO1,nt,nt,nt,-2.6,nt
O=C(Nc1nc(N2C(=O)c3ccccc3C2=O)n(-c2ccccc2)n1)c1ccc(F)cc1,2.9,1,4.6,6.6,1
Cc1cccc(N2CCN(C(=O)CCn3c(=O)[nH]c4ccccc4c3=O)CC2)c1C,11.4,0.9,-52.1,2.8,1.5
C/C(N)=C(/C#N)C(=O)COC(=O)c1cc(S(=O)(=O)N2CCCCC2)ccc1C,51.1*,0.5,19.6,-3.0,0.8
CCCNC(=O)c1ccccc1NS(=O)(=O)c1ccc2c(c1)OCCO2,44.0,0.6,-104.4,4.8,2*
CCOc1ccc2[nH]c(=O)c(CN(CCc3ccccc3)C(=O)c3cnccn3)cc2c1,51.4*,0.5,40.5,-7.0,0.6
CCOc1ccc(=O)n(-c2ccccc2)n1,nt,nt,nt,1.1,nt
CC(Sc1nc(NCc2ccccc2)nc(N(C)C)n1)C(=O)Nc1ccccc1 (stereo not drawn),57.6*,0.4,81.1*,2.2,0.2
Cn1c(C(=O)NCc2ccccn2)cc2c(=O)n3ccccc3nc21,nt,nt,nt,2.6,nt
CCOc1ccc(S(=O)(=O)Nc2cc(Cl)ccc2O)cc1,100.0*,0,100.0*,-2.6,0
Cc1cc(N2CCOCC2)nc(SCC(=O)c2ccccc2)n1,55.5*,0.4,45.0,nt,0.6
O=c1c2ccccc2nc(SCc2cn3ccsc3n2)n1-c1ccc(F)cc1,84.3*,0.2,96.9*,-3.2,0
CC(=O)NC(CCS(C)(=O)=O)C(=O)Nc1c(C)cccc1C (stereo not drawn),-15.4,1.2,-10.3,nt,1.1
c1ccc(NCCCNc2ccccc2)cc1,98.2*,0,86.0*,2.1,0.1
O=C(Nc1nccs1)c1ccc(COc2ccc(F)cc2)o1,14.2,0.9,9.9,-3.4,0.9
Cn1c(-c2ccc3ccccc3n2)nc2cnccc21,88.0*,0.1,53.6*,-6.3,0.5
CCOC(=O)c1cnc(SC)nc1Oc1cccc(NC(=O)c2cccc(Cl)c2Cl)c1,13.6,0.9,74.5*,-2.9,0.3
COC(=O)c1cc(S(=O)(=O)N2CCOCC2)c(N2CCOCC2)cc1N1CCOCC1,40.9,0.6,75.9*,nt,0.2
COCCN(C(=O)Cc1cccs1)C(C(=O)NCc1ccc(OC)cc1)c1ccc(C(C)C)cc1 (stereo not drawn),48.1,0.5,68.7*,-3.2,0.3
O=C(Nc1ccccc1C(=O)NCCc1ccccc1)c1ccco1,53.9*,0.5,71.1*,1.9,0.3
CCN(CCCNC(=O)C1CCN(S(=O)(=O)c2c(C)[nH]c(=O)[nH]c2=O)CC1)c1cccc(C)c1,53.5*,0.5,49.6,-3.5,0.5
Cc1ccc(NC(=O)COC(=O)CCC(=O)c2cccs2)cc1S(=O)(=O)N1CCOCC1,32.3,0.7,53.0*,4.4,0.5
O=C(Nc1cccnc1)c1ccccc1Oc1ccccc1,64.1*,0.4,54.6*,-0.1,0.5
COc1cccc(Nc2c(F)c(OC)c(F)c(F)c2C(=O)O)c1,-9.1,1.1,23.1,-3.2,0.8
